From PubChem BioAssay
Compounds with a hit are over-represented: about 12% of the library has one in this group of screens.
ROMK mod: modulates human ROMK potassium channel activity. P48048. Tet-inducible ROMK, thallium flux fluorescence; actives lie on both sides. B-score at 10 µM. 130,000 tested, 2% active. AID 1918;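 active means signal ratio slope over the read window, or its plate-corrected B-score, at least 3 SD from the plate mean, either direction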;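 further: B-score of the F/F0 ratio slope over 7 to 12 s after thallium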
Insulin prom up: MIN6 insulin promoter up-regulation; 190,000 tested, 0.3% active; z-score at 5 µM; MIN6 insulin promoter-GFP reporter, high-content imaging; active compounds read high;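 active means z-score above 3 at 5 µM with at least 500 cells counted in the well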
WT yeast gro inh: growth inhibition of WT yeast, mitochondrial fusion screen | mitochondrial fusion phenotypic screen, WT strain | inhibition, % at 10 µM | 190,000 tested, 2.1% active; in the data active means inhibition above about 58%; tested in S. cerevisiae
L major viab: reduces viability of Leishmania major promastigotes; resazurin fluorescence viability; 200,000 tested, 9% active; AID 1063; inhibition, % at 10 µM; in the data active means inhibition above about 50%;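 further: promastigotes grown with compound for 44 hours at 28 °C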
INS promoter inh: TRM-6 insulin promoter activity inhibition | inhibition, % at 2 µM | TRM-6 cells (human fetal islet line), insulin promoter-eGFP reporter, imaging; reporter expression induced with tamoxifen | 130,000 tested, 0.9% active | AID 1273;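 active means inhibition above the mean plus 3 SD, with well images judged a real hit on visual review, cut at about 60% in these data, passing the limit was not always enough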
Cl transport mod: modulators of human KCC2 chloride dependent transport. 190,000 tested, 2.2% active. KCC2 cells, thallium flux FluoZin-2 fluorescence. AID 1456. B-score of Tl+ flux slope (higher = more flux/activation; lower = inhibition) at 10 µM. Q9H2X9;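 active means thallium flux slope and its plate-corrected score both differing from the plate sample mean at a set confidence after two filtering rounds, in either direction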;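 further: slope of fluorescence scaled to starting intensity during 10 to 20 s after thallium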
* = called active by the depositor; i = inactive; · = no result shown.

SMILES	ROMK mod	Insulin prom up	WT yeast gro inh	L major viab	INS promoter inh	Cl transport mod
Cc1ccc(C(C)C)c(OCC(=O)N2CCN(Cc3nc4cc([N+](=O)[O-])ccc4n3C)CC2)c1	-2.15	-1.02	45.8	97.1*	-50.0	-3.09
O=C(N/N=C/c1c(O)n(Cc2ccc(F)cc2)c(=S)[nH]c1=O)c1ccncc1	·	-0.04	·	·	·	-0.984
C=CCn1c(O)c(C(=O)CCCCCC)c(=O)[nH]c1=O	·	0.39	-24.2	0.0	10.7	0.211
O=c1[nH]c(=O)n(CCC2=CCCCC2)c(O)c1/C=N/Nc1ccccc1	0.437	-0.25	21.4	80.5*	·	0.102
Cc1cc(OCCCC(=O)NCc2cccs2)ccc1Cl	·	0.35	-25.0	55.9*	-19.5	-2.25
CCCCC(=O)N/N=C/c1c(O)n(C2CC2)c(=S)[nH]c1=O	-0.541	0.07	5.9	98.3*	13.9	0.0162
CCOC(=O)C1(c2ccccc2)CCN(Cc2cccc(C(=O)O)c2)CC1	·	0.44	-6.8	-3.9	·	·
O=C(c1ccc(Cl)cc1)C1CCCN(Cc2ccc3ncccc3c2)C1 (configuration not stated)	-0.839	0.41	54.5	87.7*	·	0.15
CC1CCC(NCC(O)c2ccccc2)CC1 (configuration not stated)	·	1.33	4.9	71.2*	4.3	0.16
Cc1oc(-c2cccs2)nc1CSCC(=O)N1CCC2(CC1)OCCO2	·	-0.88	-3.2	-3.4	-9.3	0.981
COc1cc2c3cc1Oc1cc(ccc1O)C[C@@H]1c4c(cc(OC)c(O)c4Oc4ccc(cc4)C[C@H]3N(C)CC2)CCN1C	·	·	-9.1	100.5*	0.0	1.32
c1ccc(-c2[nH]c(-c3ccccc3)[n+](CC3CO3)c2-c2ccccc2)cc1 (configuration not stated)	·	-0.03	58.9*	47.4	·	-2.16
CCC(C)n1c(O)c(/C=N/Nc2ccccc2)c(=O)[nH]c1=S (configuration not stated)	·	·	52.0	81.3*	·	-0.555
CCCN1C2CCCC1CC(NC(C)=O)C2 (configuration not stated)	0.456	-0.36	3.9	-0.4	-50.0	·
CCN(CC)C(=O)c1ccc(NC(=O)c2ccc(-c3nn(C)c(=O)c4ccccc34)cc2)cc1	-0.00897	-0.48	-1.4	0.7	·	0.0254
CC(=O)OC1N=C(c2ccccc2)c2cc(C)ccc2NC1=O (configuration not stated)	·	-0.46	-1.2	74.7*	-16.2	2.4
Nc1c(C(=O)OCc2ccccc2)c2nc3ccccc3nc2n1Cc1cccs1	-0.00743	·	9.6	69.2*	5.6	-0.22
CC(=O)Nc1ccc(C2CN(C)CC2C(=O)c2ccc(Cl)cc2)cc1 (configuration not stated)	-0.117	-0.13	-0.3	4.1	·	0.109
CCC(C)n1c(O)c(/C=N/NC(=O)c2ccncc2)c(=O)[nH]c1=S (configuration not stated)	0.188	0.11	4.5	99.6*	0.0	0.249
CSc1ncc(/C=C2/C(=O)NC(=O)N(c3ccc(C)cc3)C2=O)cn1	-0.707	-0.11	7.1	0.2	·	1.08
CN1C2CCC1CC(OC(=O)c1ccc(Cl)cc1)C2 (configuration not stated)	-0.00523	-0.21	-4.6	97.2*	-18.8	·
CC(Cc1ccsc1)NCc1cn[nH]c1-c1ccc(F)cc1F (configuration not stated)	·	-0.31	·	·	·	-0.605
CC(Cc1ccccc1)NC(=O)/C=C/C(=O)O (configuration not stated)	0.558	-0.49	-2.3	-7.0	77.8*	0.274
O=C(NCC(c1cccnc1)N1CCN(c2ccccc2F)CC1)Oc1ccccc1 (configuration not stated)	-1.07	0.74	-13.3	96.7*	41.9	·
CC(CCc1ccccc1)NC(C)C(O)c1ccc(O)cc1 (configuration not stated)	·	·	-5.1	89.4*	9.5	0.206
SMILES	ROMK mod	Insulin prom up	WT yeast gro inh	L major viab	INS promoter inh	Cl transport mod
Fc1ccc(C(OCCN2CCCC2)c2ccc(F)cc2)cc1	-0.94	-1.13	2.9	90.5*	2.9	-0.426
CN1/C(=C\C=C2C(=O)NC(=S)NC2=O)C(C)(C)c2ccccc21	-3.57*	·	14.7	4.4	·	-4.63*
O=C(CN1C(=O)CN=C(c2ccccc2Cl)c2cc(Cl)ccc21)NCc1ccco1	-0.763	2.12	-27.6	97.4*	21.4	·
N=C1c2ccccc2CN1c1ccc(F)c([N+](=O)[O-])c1	-0.585	-0.81	·	·	·	0.805
COc1cc2c3c(c1OC)-c1cc(O)ccc1CC3NCC2 (configuration not stated)	-0.506	-0.55	4.7	-1.4	12.1	-1.18
CCn1c(O)c(/C=N/NC(=O)c2ccncc2)c(=O)[nH]c1=S	·	0.25	-15.9	99.5*	0.0	-0.76
O=C1NC(=O)N(c2ccccc2)C(=O)/C1=C\c1ccc([N+](=O)[O-])s1	·	-0.22	·	·	·	1.23
O=C1Nc2ccccc2/C1=C/c1cnc[nH]1	·	·	-11.6	98.1*	0.0	0.811
COc1ccc(N2CCN(C(CNC(=O)Oc3ccccc3)c3cccnc3)CC2)cc1 (configuration not stated)	-0.111	-0.21	1.8	92.1*	-50.0	-0.614
CCOC(=O)N(CC)c1ccc(C(O)(C(=O)OC)C(F)(F)F)cc1 (configuration not stated)	-0.00484	0.34	-5.0	91.2*	56.2	-0.192
Cc1ccsc1C(=O)C1CCCN(Cc2cnn(C(C)C)c2)C1 (configuration not stated)	0.526	·	10.1	-0.8	·	0.839
O=C1NC(=O)C(CCc2ccncc2)(Cc2ccc3c(c2)OCO3)C(=O)N1CCc1ccccc1 (configuration not stated)	-1.06	·	33.2	99.8*	-3.3	·
CCOC(=O)C1(c2ccccc2)CCN(CC(=O)Nc2cccc3ccccc23)CC1	-1.82	-0.5	45.4	14.3	10.3	0.595
Fc1ccccc1N1CCN(Cc2c(F)cccc2F)CC1	-0.0109	0.43	-2.6	0.3	43.8	0.141
CNC(=O)Oc1ccc(-c2cn3cc(Cl)ccc3n2)cc1	·	-0.3	14.6	22.9	6.2	-2.26
CN1C(=O)N(C)C(=O)C(CCc2ccncc2)(Cc2ccc3c(c2)OCO3)C1=O	·	0.68	-2.9	64.9*	·	0.63
CN1CCc2nc(N)c(C#N)c(-c3ccccc3)c2C1	·	0.31	12.2	-3.7	3.6	·
Cc1cc(C)cc(N2C(=O)NC(=O)/C(=C\c3cc(C)n(C)c3C)C2=O)c1	-1.09	-0.26	-3.5	1.1	·	1.11
CS(=O)(=O)NNP(=O)(NNS(C)(=O)=O)NC(=O)c1ccc(Br)cc1	·	-0.29	·	·	·	·
Clc1ccc2c(c1)C(c1ccccc1Cl)=NCc1nnc(N3CCN(CCOc4ccccc4)CC3)n1-2	-1.5	-0.55	59.8*	15.0	-27.8	-2.38
Clc1ccc2c(c1)C(c1ccccc1Cl)=NCc1nnc(N3CCN(CCSc4ccccc4)CC3)n1-2	-0.0324	-0.36	76.1*	-7.5	·	·
CCCn1cc2c3c(cccc31)C1CC(C)CN(C)C1C2 (configuration not stated)	·	-0.67	·	·	·	·
Cc1ccc2c(c1)C1CN(C)CCC1N2C(=O)Cc1cccs1 (configuration not stated)	·	-0.39	9.3	-0.1	-33.3	0.394
